66 sequences from the supplement of paper PMC11417369 can be followed below.

± gives the standard deviation of the averaged measurements. The full ranking holds about 25,000 sequences; the median of “ln(normalized median fluorescence intensity)” is about 7.9, and the highest 2% start at about 11. For the sample, the highest values were picked, then their nearest neighbours and some sequences at random.

The experiment deals with PfAP2-I AP2 domain 3 (GST-tagged). The experiment can be described thus: gcPBM binding intensity (ln(normalized median fluorescence intensity)); higher = stronger DNA binding. The method, boiled down: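 Alexa488 anti-GST antibody, scanned at 488 nm, detected GST-tagged P. falciparum DNA-binding domains that had been expressed in E. coli and incubated for 1 h on an Agilent 4 × 180k array. The array carried primer-extended double-stranded 36-bp intergenic genomic probes and negative controls. Binding intensity is the highest Masliner-normalised natural-log median intensity across replicate spots of either orientation of each probe.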
Regarding “ATATATATAATATGATGTACTATTTTGATAAAAAAT [XGTACX_site3975]”, the “gcPBM binding intensity (ln)” value came to 8.23 ± 0.54.

On to “ATATAGATCTACACTGCACACATTTTTAACACTGCT [CACACA_site1882]”, for which the “gcPBM binding intensity (ln)” value turned out to be 9.04 ± 0.5.

Regarding TATTTTTATAAGAGCATGCACTGTTTAAAATGGTAT, the “gcPBM binding intensity (ln)” value came to 8.37 ± 0.45.

In the case of ATATATCATATTATAGTGCATTTATAATAATATTAT, the “gcPBM binding intensity (ln)” value was 10.8 ± 0.13.

As for “ATTATGAATTTAAGACGTACAAAAAATTTTTATTCA [XGTACX_site5682]”, the “gcPBM binding intensity (ln)” value worked out at 7.8 ± 0.31.

In the case of “ATCGGTAATATTAACACACACATTTATTTATATTTA [CACACA_site6638]”, the “gcPBM binding intensity (ln)” value was 7.96 ± 0.58.

Regarding “AAAGGGATGTTCATTCTTTTTTTTTTTTTTGTATAT [CACACA_negctrl_site511]”, the “gcPBM binding intensity (ln)” value is 7.16 ± 0.6.

“TGAATAAATAAACACACACACATATATATATCTGTA [CACACA_site4184]”: the “gcPBM binding intensity (ln)” value worked out at 7.59 ± 0.4.

For the sequence “GCTCATATGACAACAACACACAAAAAAATAAAATGA [CACACA_site714]”, the “gcPBM binding intensity (ln)” value worked out at 7.8 ± 0.69.

As for “CCGTACAATTTTGTCACACATAAAATACTTATGTAT [CACACA_site4871]”, the “gcPBM binding intensity (ln)” value is 7.66 ± 0.51.

As for “CATATTCCCCCCCACACACACACACCCATACATACC [CACACA_site2303]”, the “gcPBM binding intensity (ln)” value amounted to 11.2 ± 0.44.

“GTTTTATAAAAAGGCGCACACATATACATAAATATA [CACACA_site1864]”: the “gcPBM binding intensity (ln)” value was 8.47 ± 0.37.

As to “ATTTATTTATTGGCACGTACAAATTTGTGTTTTCCA [XGTACX_site6978]”, the “gcPBM binding intensity (ln)” value is 8.54 ± 0.53.

Turning to “AATAATTTTTTAAACACACACACATATATATATATA [CACACA_site95]”, the “gcPBM binding intensity (ln)” value worked out at 9.32 ± 0.28.

With “ATATATTTATTTTGTGCACACAACGCAAACCTTTTA [CACACA_site3508]”, the “gcPBM binding intensity (ln)” value worked out at 10.98 ± 0.092.

As for “TAAATAATTTATAAGTGTACTATTATTGCACGAATA [XGTACX_site7715]”, the “gcPBM binding intensity (ln)” value stood at 11.1 ± 0.57.

For the sequence “TTTTGTTTATGTGTGCATTATATTATATTTTTTATT [TGCATGCA_negctrl_site146]”, the “gcPBM binding intensity (ln)” value amounted to 10.9 ± 0.45.

For “TTCATAATAAAAAGGTGTACATATATATATATATAT [XGTACX_site2829]”, the “gcPBM binding intensity (ln)” value came out at 9.71 ± 0.2.

“TAGAATGTATGTAGTGCACACCTCTATAATATATTA [CACACA_site1873]”: the “gcPBM binding intensity (ln)” value stood at 11.3 ± 0.6.

Turning to “ACATTTACAAGGAAAGTGCATATAAGAAAAATAAAA [GTGCAC_site9587]”, the “gcPBM binding intensity (ln)” value amounted to 10.2 ± 0.11.

For “AGCTACAAAAATTAATATATATATGTATAGTTATAC [TGCATGCA_negctrl_site531]”, the “gcPBM binding intensity (ln)” value amounted to 7.38 ± 0.59.

For “TATATGTATGTATGTACACACAAAAAATGGAATATA [CACACA_site3717]”, the “gcPBM binding intensity (ln)” value stood at 7.93 ± 0.35.

For “TCTTTCTCTCTTCAAAGTACATATAATATATACTTC [XGTACX_site7982]”, the “gcPBM binding intensity (ln)” value amounted to 7.88 ± 0.52.

For “ATCCTGAACAGAATATGTATAAACAGAAGGAAACAA [CACACA_negctrl_site1805]”, the “gcPBM binding intensity (ln)” value turned out to be 7.92 ± 0.54.

On to “CATTAACAAATAAATGCACACATATATATAAATAAT [CACACA_site7892]”, for which the “gcPBM binding intensity (ln)” value stood at 9.51 ± 0.35.

Turning to “TTATATAAAGAATGTACACACAGAAATGCACAGACA [CACACA_site5288]”, the “gcPBM binding intensity (ln)” value stood at 9.43 ± 0.29.

With “TTTATGTATTTTTATGCACACATGCGTGGCTTATAT [CACACA_site4374]”, the “gcPBM binding intensity (ln)” value came out at 10.79 ± 0.064.

Turning to “ATACATATATGTGTGTGTACATAAATGTATATATTT [XGTACX_site6242]”, the “gcPBM binding intensity (ln)” value stood at 7.93 ± 0.38.

As to “TCGTGCATAAATCATACACACACACCGATATATATA [CACACA_site8767]”, the “gcPBM binding intensity (ln)” value was 11.3 ± 0.67.

With “AAAATTTAATATAATGCACACATAAAAAAAAAAAAT [CACACA_site8425]”, the “gcPBM binding intensity (ln)” value is 11.1 ± 1.

Consider “AAAGAAATAAGGTGCACACATATACAGATATATATA [CACACA_site4399]”, for which the “gcPBM binding intensity (ln)” value stood at 10.3 ± 0.4.

In the case of “AAATATAAAGTGCACACACACAAAAAAAGAAAAAAA [CACACA_site6452]”, the “gcPBM binding intensity (ln)” value amounted to 10.2 ± 0.36.

As for “ATATATATATAAAGTTGTACATTTTTTATTTTTTCA [XGTACX_site7847]”, the “gcPBM binding intensity (ln)” value amounted to 9.09 ± 0.16.

For “ACACATAATATAAAGGTGCTATATTGTATTCATTTT [GTGCAC_site9457]”, the “gcPBM binding intensity (ln)” value was determined as 10.1 ± 0.2.

“TTTCTTTTTTTTTGAAGTACATAAAAATATAAAAAA [XGTACX_site311]”: the “gcPBM binding intensity (ln)” value came to 8.03 ± 0.085.

For “GAAATTACTTTATAAACACACATTTATTTTATTTTA [CACACA_site7007]”, the “gcPBM binding intensity (ln)” value was determined as 7.95 ± 0.26.

As to “TATTTGTATAAATAAAAATAATATATATCAAATAAC [CACACA_negctrl_site218]”, the “gcPBM binding intensity (ln)” value worked out at 7.57 ± 0.55.

Turning to “AAATCACATAAAACATAATCAAATGAAATATAATCA [CACACA_negctrl_site123]”, the “gcPBM binding intensity (ln)” value was found to be 7.38 ± 0.6.

As to “GATATAATGTGTTTGGTATTCTTGATAGATAGTTTT [CACACA_negctrl_site1711]”, the “gcPBM binding intensity (ln)” value was 7.7 ± 0.47.

“GGTATTTTCACATATAGTACACAAAAATAAAATAAA [XGTACX_site2139]”: the “gcPBM binding intensity (ln)” value is 8.48 ± 0.099.

“ATTATTATTATATTTTGTACATATGTAACAATATAT [XGTACX_site5780]”: the “gcPBM binding intensity (ln)” value stood at 7.83 ± 0.47.

For the sequence “TTTGGGTATACACATACATGCATGTCCTTATATATA [TGCATGCA_site84]”, the “gcPBM binding intensity (ln)” value was determined as 7.86 ± 0.63.

With “TTACAAGTAAAAGGTACACACATTATATATACAAAT [CACACA_site8290]”, the “gcPBM binding intensity (ln)” value is 7.97 ± 0.55.

As to “CAAGCACAGAAACACACACACACACCGACACAGACA [CACACA_site4359]”, the “gcPBM binding intensity (ln)” value worked out at 8.11 ± 0.24.

On to TTCCAAGAAATAATAGTGCATTATTCATTTTAATAA, for which the “gcPBM binding intensity (ln)” value was 11.5 ± 0.42.

Turning to ATATTATTATATATAGTGCATATTATTATTTTTATT, the “gcPBM binding intensity (ln)” value was 10.2 ± 0.42.

Turning to CTTTTTTTGACCTTAGTGCAAATAACTATATATTAT, the “gcPBM binding intensity (ln)” value was 10.5 ± 0.41.

Take “ACTACAAGGCAATACAGTACATATAAATGTCATAAT [XGTACX_site8468]”: the “gcPBM binding intensity (ln)” value was 7.85 ± 0.45.

Regarding TTATTATAATCATTAGTGCATATATTATTTTTATAT, the “gcPBM binding intensity (ln)” value is 9.795 ± 0.049.

For “TTTATTTTTAACAGTGCACACATAACTTAATTATAT [CACACA_site8681]”, the “gcPBM binding intensity (ln)” value was 10.69 ± 0.071.

With AAAAAAAAAAAATACGTGCACTATGATATATTATAT, the “gcPBM binding intensity (ln)” value was 11.4 ± 0.36.

For the sequence “TATGAATGTATATGTTGTACATATAAATATTTATAT [XGTACX_site1146]”, the “gcPBM binding intensity (ln)” value is 7.72 ± 0.34.

For the sequence “ATTTTTTTTTTTTTTTTGGGGGGGTATACTTTTAAA [CACACA_negctrl_site1020]”, the “gcPBM binding intensity (ln)” value stood at 11.6 ± 0.4.

“CATTTTATAAAAAGCACACATATAGTTATATGCACA [CACACA_site3691]”: the “gcPBM binding intensity (ln)” value worked out at 10.7 ± 0.91.

Regarding “TATGTATAAATATATGCACACATATATATATTTATA [CACACA_site9150]”, the “gcPBM binding intensity (ln)” value is 8.85 ± 0.26.

For the sequence AAATATTATAAAAAGGTGCATTTTTATTATATGAGT, the “gcPBM binding intensity (ln)” value came to 10.5 ± 0.35.

In the case of “AAAAAAGACCATGTTAGTACATAAGATTTTTTTCAT [XGTACX_site4298]”, the “gcPBM binding intensity (ln)” value stood at 7.53 ± 0.57.

Regarding “TAGCTTATTAATATCATACACACATAGATATATTTA [CACACA_site3105]”, the “gcPBM binding intensity (ln)” value amounted to 7.5 ± 0.54.

For the sequence “TTGTGTGAGCAAGTAGTGCATAATATAAATAAAAAA [GTGCAC_site9802]”, the “gcPBM binding intensity (ln)” value amounted to 11.2 ± 0.54.

Turning to “AATATACATAACAAGGTGCAAAAAATATTGTTCATA [GTGCAC_site9499]”, the “gcPBM binding intensity (ln)” value is 10.4 ± 0.26.

ATAGAAGGCAACTTGGTGCACAAAAAAAAAAATAAT: the “gcPBM binding intensity (ln)” value was 11.6 ± 0.25.

Consider “AATTTTCATTTTAGAAGTACACACAAAAAATAAAAT [XGTACX_site4426]”, for which the “gcPBM binding intensity (ln)” value amounted to 8.13 ± 0.22.

Take “AAATAAATTTGACCAGTGCAATAACTTTGTATACCT [GTGCAC_site9446]”: the “gcPBM binding intensity (ln)” value is 11.2 ± 0.64.

Regarding “TTTTAAAGAAAATATTTTATCATTATTTTTTGTACT [CACACA_negctrl_site1648]”, the “gcPBM binding intensity (ln)” value amounted to 7.41 ± 0.57.

As for ATTATTATTAATCTTGTGCACATATATTTTAATTAG, the “gcPBM binding intensity (ln)” value worked out at 10.6 ± 0.23.

For the sequence TTATTATTATTACTAGTGCATTAATTATATATGTAA, the “gcPBM binding intensity (ln)” value is 11.6 ± 0.49.
